Measurements published in PubChem BioAssay (NCI).
Where “and” joins values, the source holds several entries; their conditions need not be identical. Equal entries are not always repeated. About 83,000 compounds went through this panel and 20% of them were active in at least one assay; those are over-represented in the sample as a whole.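 Growth was measured after 48 h exposure to one concentration of compound in 96-well plates. Values under 10 count as active.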 Calls of active or inactive are those of the source.

Each compound was assayed on HT29 colon (assay: NCI-60 one-dose screen, 48 h (100 = growth as untreated, 0 = no growth, -100 = all killed)). Settings: 10 µM.
Experimental: Growth inhibition of the HT29 human tumor cell line is measured as a screen for anti-cancer activity. Cells are grown in 96 well plates and exposed to the test compound for 48 hours. Compounds are tested at a single concentration, which is 10^-5 M for most compounds. The reported endpoint is percent growth (GI% or GIPRCNT), where numbers from 0 - 100% represent growth inhibition, and numbers from -100% - 0 represent cell death. For example, a value of 40 represents 60% growth inhibition. A value of 0 means no net growth occurred over the course of the experiment. A value of -40 indicates 40% of cells at the beginning of the experiment died by the end of the experiment. A value of -100 means all cells are dead at the end of the experiment.
NCI-60 Human Tumor Cell Lines Screen was performed using the standard one-dose NCI protocol, which is described in more detail at https://dtp.cancer.gov/discovery_development/nci-60/default.htm.
Compounds with GIPRCNT values below 10 were considered active. Activity score was based on GIPRCNT using the following formula: […]
Score is 0 for GIPRCNT values of 100 or above, 50 for GIPRCNT values of 0, and 100 for GIPRCNT values of -100.
With COc1ccc(C(=O)/C=C/c2ccc(OCc3ccc(Cl)cc3)cc2)cc1OC the growth was 87.2% (inactive).

Same assay, conditions: 10 µM unless noted
With COc1ccc(/C=C(\C#N)c2cc3ccccc3[nH]2)cc1 the growth was 8.16% (active).
Clc1ccc(CNc2ccc3nc(CCC4CCCCC4)[nH]c3c2)cc1 was tested, and the growth was 4.9% (active).
For C=CCOc1ccc(/C=C2\SC(=S)N(CCc3ccc(O)cc3)C2=O)cc1, the growth was 88.4% (inactive).
CCOc1ccccc1NC(=O)c1cc2ccccc2cc1O was tested, and the growth was 99.8% (inactive).
With COc1cc(CO)cc2cc3ccccc3nc12 the growth was 103% (inactive).
With CN1CCN(Cc2ccc(NC(=O)c3cccc(C#Cc4c(N)ncc5ccc(F)cc45)c3)cc2C(F)(F)F)CC1 the growth was -56.1% (active).
With C[N+]1=C(/C=C\C=C\c2ccccc2)C(C)(C)c2ccccc21 the growth was 12.3% (inactive).
In the case of COc1ccc(-c2nc(Cl)c3c(C)nn(-c4ccc(F)cc4)c3n2)cc1, the growth is reported as 98.3% (inactive).
COc1ccc(/C(C)=C(\c2ccc(OCCN3CCOCC3)cc2)c2ccc(OC(=O)C3CCCCC3)cc2)cc1 was tested, and the growth was 102% (inactive).
NCCOCCOc1ccccc1 was tested, and the growth was 97.6% (inactive).
O=C(c1cccc(Br)c1)N1CCN(c2ccnc3cc(Cl)ccc23)CC1 was tested, and the growth was 81.7% (inactive).
Oc1ccccc1C=Nc1ccc(N2CCN(c3ccccc3)CC2)cc1 was tested, and the growth was 99.5% (inactive).
For COc1ccc(-c2ccccc2)cc1-c1c(Nc2cc(Cl)cc(Cl)c2O)c(=O)c1=O, the growth was 44.6% (inactive).
COC(=O)N/N=C/c1c[n+]([O-])c2ccccc2[n+]1[O-] was tested, and the growth was 106% (inactive).
For CC(=O)N1N=C(c2ccc(Nc3nc(Nc4ccc(F)cc4)nc(Nc4ccc(F)cc4)n3)cc2)CC1c1ccccc1 (stereo not given), the growth was 96.3% (inactive).
With O=C(Nc1cc(C(F)(F)F)cc(C(F)(F)F)c1)c1cc(Cl)ccc1O the growth was 0.709% (active) and 1.2% (active).
In the case of COc1cc(F)c(/C=C/c2cc(/C=C/c3cc(OC)c(OC)cc3F)n(-c3cc(F)cc(F)c3)n2)cc1OC, the growth is reported as 22.9% (inactive).
In the case of FC(F)(F)Sc1ccc(/C=C/c2cc(/C=C/c3ccc(SC(F)(F)F)cc3)n(-c3ccccc3)n2)cc1, the growth is reported as 95.3% (inactive).
With O=C(/C=C/C12c3ccccc3C(c3ccccc31)C1C(=O)NC(=O)C12)c1ccncc1 (stereo not given) the growth was 12.1% (inactive).
In the case of CC(=O)c1nn(-c2ccccc2)/c(=N/N=Cc2cn(-c3ccccc3)nc2-c2cc3ccccc3oc2=O)s1, the growth is reported as 109% (inactive).
With CCN(C(=O)N1CCN(c2cc3c(cc2F)c(=O)c(C(=O)O)cn3C2CC2)CC1)c1nc(-c2ccccc2)cs1 the growth was 10.9% (inactive).
CN(C)c1ccc2nc3ccc(=O)cc-3sc2c1 was tested, and the growth was 39.9% (inactive) and 40.7% (inactive).
Cc1ccc(S(=O)(=O)OC[C@@]2(C)CC[C@]3(C)CC[C@]4(C)C(=C3C2)C=C[C@@H]2[C@@]3(C)CCCNC(C)(C)[C@@H]3CC[C@]24C)cc1 was tested, and the growth was -69.2% (active).
With N=C(N)c1ccc(-c2ccc(-c3ccc(Cl)c(Cl)c3)s2)cc1 the growth was 6.02% (active).
With Cc1ccc(/C=C/c2c(C(=O)/C=C/c3ccccc3)c(C)nc3ccccc23)cc1 the growth was 0.173% (active).
O=C1N=c2ccccc2=C1c1sc(=S)n(C2CC(=O)N(c3ccc(Cl)cc3)C2=O)c1O (stereo not given) was tested, and the growth was 114% (inactive).
COc1ccc(/C=C2/C(=O)N=C3N2NC(c2ccccc2)=CN3c2ccccc2)cc1 was tested, and the growth was 109% (inactive).
With Cc1c(C(=O)OCCCCOC(=O)c2c(C)n(C)c3scc[n+]23)[n+]2ccsc2n1C the growth was 107% (inactive).
In the case of Cc1ccc(Cl)cc1N1CCN(C(=O)[C@@H]2C[C@@H]2c2ccc(F)cc2)CC1, the growth is reported as 72.7% (inactive).
For COc1ccc(/C(C)=C(\c2ccc(OCCN3CCCCCC3)cc2)c2ccc(OC(=O)C3CCCCC3)cc2)cc1, the growth was -71% (active).
With COc1ccc2nc3cc(Cl)ccc3c(NCCCNCCC(C)O)c2c1 (stereo not given) the growth was 4% (active).
In the case of COc1c(O)c(O)cc2c3c(oc12)CC(c1ccc2c(c1)OCO2)CC3=O (stereo not given), the growth is reported as 93.4% (inactive).
O=S(=O)(Nc1ccc(F)cc1)c1ccc(-c2cnc(C3CC3)o2)cc1 was tested, and the growth was 7.98% (active).
For CN1CCN(Cc2ccc(NC(=O)c3nc4ccc5[nH]ncc5c4c4c3CCCC4)cc2C(F)(F)F)CC1, the growth was -83.2% (active).
N=c1c2c(-c3ccccc3)c(-c3ccccc3)oc2ncn1NC(=O)c1cccnc1 was tested, and the growth was 104% (inactive).
For Fc1ccc(NC(c2ccc(F)cc2)C2CCN(CCCCc3ccccc3)CC2)cc1 (stereo not given), the growth was 3.89% (active).
In the case of Nc1ccccc1SC(CC(=O)c1ccccc1)c1ccc([N+](=O)[O-])cc1 (stereo not given), the growth is reported as 19.7% (inactive) and 39.1% (inactive).
For COc1ccc(/C=C/C(=O)c2cc3c(N)c(C(=O)Nc4ccccc4)sc3nc2C)cc1, the growth was -3.68% (active).

Same assay, conditions: 100 µM
In the case of COc1ccc(C(=O)/C=C/c2ccc(OCc3ccc(Cl)cc3)cc2)cc1OC, the growth is reported as 35.8% (inactive).
